Assay outcomes deposited in PubChem BioAssay by several laboratories.
Compounds with a hit are over-represented: about 2.6% of the library has one in this group of screens.
HIF-2a inh: HIF-2a inhibition; 786-0 RCC cells HIF-2a reporter, luciferase luminescence, overnight; inhibition, % at 18.8 µM; 0.72% of 360,000 active;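 active = inhibition of the luminescence signal of 40% or more relative to plate controls, in a single-dose primary screen at 18.75 µM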
Shn3 3UTR inh: reduces Shn3 3'UTR luciferase signal in osteoblasts; 0.52% of 360,000 active; AID 588674; Clone20 osteoblast Shn3 3'UTR firefly luciferase, 24 h; inhibition, % at 12.5 µM;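 active = mean inhibition of at least 75% with every replicate also reaching 75%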;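 also: 0% = median of neutral control wells and 100% = pilot-screen positive control compound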
CF NFkB block: inhibitors of cystic fibrosis induced NF-kB | KKLEB NF-kB-GFP reporter, PAF-induced, GFP fluorescence overnight | inhibition, % at 5 µM | 0.86% of 360,000 active;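 active = at least 50% inhibition at 5 µM, scaled per plate between neutral and stimulator controls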;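 also: PAF is a Pseudomonas aeruginosa culture filtrate used as stimulus; plate controls were PAF-stimulated DMSO wells for no effect and unstimulated DMSO wells for full effect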
KKLEB tox: CF airway cell cytotoxicity counter-screen. KKLEB CF airway cells viability, ATPlite luminescence, overnight; active compounds read low; cells stimulated with P. aeruginosa culture filtrate. activity change (cytotoxicity), % at 5 µM. 0.36% of 360,000 active;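 active = corrected activity change at or below -50% at 5 µM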
Peg3 prom inh: reduces Peg3 promoter-driven luciferase expression in HeLa; HeLa PEG-Prom luciferase reporter, luminescence, overnight; inhibition, % at 20 µM; 1.7% of 360,000 active; AID 588405;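 active = inhibition of at least 50% at 20 µM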
Mdm2 MdmX conf: Mdm2/MdmX (human) interaction inhibition, confirmed | SaOS-2 split-luciferase Mdm2/MdmX complementation, luminescence | AID 504601 | inhibition, % at 8 µM | shares compounds with HIF-2a inh | 99% of 740 active;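 active = mean inhibition of the luminescence signal across two replicates at or above 26 percent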
Target sequence (O15151 whole entry, looked up): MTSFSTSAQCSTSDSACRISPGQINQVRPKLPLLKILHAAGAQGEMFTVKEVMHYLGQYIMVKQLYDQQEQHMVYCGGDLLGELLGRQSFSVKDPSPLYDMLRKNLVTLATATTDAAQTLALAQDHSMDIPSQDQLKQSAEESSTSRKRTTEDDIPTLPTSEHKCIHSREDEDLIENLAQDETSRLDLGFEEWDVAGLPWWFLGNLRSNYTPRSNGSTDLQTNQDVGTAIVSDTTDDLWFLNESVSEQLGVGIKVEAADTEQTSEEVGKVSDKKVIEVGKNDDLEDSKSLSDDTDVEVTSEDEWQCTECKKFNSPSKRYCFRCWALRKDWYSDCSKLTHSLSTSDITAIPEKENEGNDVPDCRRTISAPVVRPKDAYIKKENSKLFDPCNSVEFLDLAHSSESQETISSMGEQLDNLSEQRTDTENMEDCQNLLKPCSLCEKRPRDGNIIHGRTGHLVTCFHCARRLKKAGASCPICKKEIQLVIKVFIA
Target sequence (Q00987 whole entry, looked up): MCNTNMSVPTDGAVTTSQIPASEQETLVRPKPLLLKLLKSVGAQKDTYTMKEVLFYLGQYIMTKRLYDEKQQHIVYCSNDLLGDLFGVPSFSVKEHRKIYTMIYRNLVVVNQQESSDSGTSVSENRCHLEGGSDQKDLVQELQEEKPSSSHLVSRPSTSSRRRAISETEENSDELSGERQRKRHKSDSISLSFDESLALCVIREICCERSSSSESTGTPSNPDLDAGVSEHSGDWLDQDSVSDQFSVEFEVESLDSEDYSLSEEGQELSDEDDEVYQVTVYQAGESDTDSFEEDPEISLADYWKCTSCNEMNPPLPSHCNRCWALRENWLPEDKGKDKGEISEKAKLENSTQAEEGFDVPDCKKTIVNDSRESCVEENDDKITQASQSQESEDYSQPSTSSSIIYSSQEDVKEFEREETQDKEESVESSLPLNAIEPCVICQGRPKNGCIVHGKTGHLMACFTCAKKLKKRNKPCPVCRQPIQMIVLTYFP
HIF-2a conf: confirmation of HIF-2a inhibitors; 786-0 RCC cells, HIF-2a luciferase reporter luminescence, overnight; inhibition, % at 18.8 µM; shares compounds with HIF-2a inh; AID 651580; 56% of 1,800 active;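 active = mean inhibition across four replicates of at least 40 percent at the single tested concentration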
HIF-1a counter: HIF-1a inhibition counter-screen for HIF-2a hits; shares compounds with HIF-2a inh; 72% of 1,800 active; inhibition, % at 18.8 µM; MiaPaCa-2 HIF-1a luciferase reporter, desferoxamine, overnight;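 active = mean inhibition of the reporter signal across four replicates at the single tested dose of 50% or more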
* marks the source's active call; other numbers are inactive results; nt = not tested or not shown.

SMILES	HIF-2a inh	Shn3 3UTR inh	CF NFkB block	KKLEB tox	Peg3 prom inh	HIF-2a conf	HIF-1a counter	others
COc1ccc(C(=O)OCC(=O)c2ccco2)cc1[N+](=O)[O-]	-16	4	-31	10	-14	nt	nt
Cc1ccc(C(=O)NCc2ccc3c(c2)OCO3)c(Cl)c1	-112	-23	11	-10	-78	nt	nt
N#CC(C#N)=C1C=CC=CN1/C(=C\c1ccccc1Cl)C(=O)c1ccccc1	97*	87*	81*	-58*	108*	88*	94*
Cc1cccc(-c2ccc3[nH]c4c(c3c2)CCN2C[C@@H]([C@H](C)OC(=O)Nc3ccccc3C)[C@@H](N(C)C(=O)Nc3ccccc3C)C[C@@H]42)c1	56*	-9	16	15	40	1	83*
CCOC(=O)Cc1csc(NC(=S)NC(=O)c2ccccc2)n1	85*	-21	3	7	-11	87*	43
Cc1cccc(NC(=O)NC2(C(=O)NCc3ccco3)CCCCC2)c1	1	-10	-15	-4	5	nt	nt
O=C(CCNC(=O)N1CC(=O)Nc2ccccc21)NCc1cccc(C(F)(F)F)c1	8	-8	-13	7	5	nt	nt
CCc1ccc(/C=C/c2c([N+](=O)[O-])c(=O)n(C)c(=O)n2C)cc1	46*	-5	19	7	25	36	32
O=C(NCCOc1ccccc1)c1ccccc1Cl	-163	-9	-9	13	-169	nt	nt
Cc1ccc(NC(=O)c2cc3ccccc3oc2=O)cc1S(=O)(=O)N(C)C	81*	84	-1	-20	77*	88*	88*
CCOC(=O)c1ccc(Oc2nc(NC(C)(C)C)nc(N(C)C)n2)cc1	44*	19	16	-10	30	50*	-8
Cn1c(C(=O)N[C@@H](C(=O)O)c2ccccc2)cc2cc(F)ccc21	9	-14	-3	4	11	nt	nt
Cc1c(C(=O)NCC2CCCO2)oc2ccc(S(=O)(=O)N3CC(C)CC(C)C3)cc12 (stereo unspecified)	39*	16	-19	-6	27	8	57*
CCCCNC(=S)N(C)/N=C/c1c(C)[nH]c2ccccc12	15	-7	4	2	5	nt	nt
O=[N+]([O-])c1ccc(Sc2cccc3cccnc23)c([N+](=O)[O-])c1	17	93*	-22	-6	97*	nt	nt	Mdm2 MdmX conf=83*
Nc1ccc(-c2nnn(CC(=O)N3CCCCC3)n2)cc1	49*	1	5	-2	-3	48*	18
COc1ccccc1C(=O)Nc1ccc(-c2nnn(CC(=O)NCc3ccco3)n2)cc1	-21	-9	42	-9	-25	nt	nt
NCCc1nnc(SCc2c(Cl)cccc2Cl)o1	17	-7	-9	-1	4	nt	nt
CS(=O)(=O)c1nc(-c2ccc(F)cc2)cc(C(F)(F)F)n1	95*	89*	92*	-96*	106*	55*	102*
COc1ccc(Cn2c(SCc3ccccc3C)nc3cc(OC)c(OC)cc3c2=N)cc1	96*	90*	-4	-31	102*	12	107*
COc1ncc(-c2c(-c3ccccc3OC)sc3ccccc23)cn1	-4	nt	nt	nt	nt	nt	nt
COc1ccc(C(=O)NC(=C(Cl)Cl)S(=O)(=O)c2ccc(C)cc2)cc1	-10	-5	-16	-5	14	nt	nt
CCOC(=O)C1=C(O)/C(=C/c2cn(CC(=O)NCC3CCCO3)c3ccccc23)SC1=Nc1ccc(C)cc1 (stereo unspecified)	-19	69	58*	-56*	59*	nt	nt	Mdm2 MdmX conf=86*
Cc1ccccc1NC(=O)CSc1nc2ccccc2c2nc(CCn3cncc3C)nn12	18	-8	10	-5	-95	nt	nt
COc1ccc(C(=O)NCCNc2nc3cc(C)cc(C)c3cc2C#N)c(OC)c1	66*	nt	nt	nt	nt	82*	98*
SMILES	HIF-2a inh	Shn3 3UTR inh	CF NFkB block	KKLEB tox	Peg3 prom inh	HIF-2a conf	HIF-1a counter	others
Cc1ccc(CC#N)c(-c2c(CC#N)ccc(C)c2C)c1C	19	-6	23	4	15	nt	nt
COc1cc(/C=C(/C(=O)c2cccs2)c2nc3ccccc3[nH]2)ccc1O	68*	-89	34	-2	103*	9	104*
COC(=O)COc1ccc(/C=N/NC(=O)CN(c2ccccc2OC)S(=O)(=O)c2ccccc2)cc1	57*	-15	20	0	18	74*	57*
O=C(Nc1cccc(C(F)(F)F)c1)c1cccc2c(-c3cccnc3)coc12	-6	12	-3	-13	6	nt	nt
CC(C)CN(C(=O)COC(=O)c1cncc(Br)c1)c1c(N)n(Cc2ccccc2)c(=O)[nH]c1=O	5	-13	-9	7	-10	nt	nt
COc1ccccc1N1CCN(C(=O)CSc2ccccc2)CC1	-153	-24	3	8	-138	nt	nt
CN1CCN(C(=O)CCCN2C(=O)/C(=C/c3cccc(Br)c3)SC2=S)CC1	22	-5	2	8	17	nt	nt
Cc1cc(C(=O)CSc2nc(N)cc(=O)[nH]2)c(C)n1CC1CCCO1 (stereo unspecified)	-5	38	-8	1	4	nt	nt
Cn1nnnc1Sc1ncnc2scc(-c3ccccc3Br)c12	49*	-4	50	-19	79*	25	75*
COC(=O)Cn1cnc2c(cnn2-c2ccc(C)cc2)c1=O	-15	-16	15	2	-39	nt	nt
COC1=C(Nc2ccc(O)cc2)C(=O)c2ccccc2C1=O	-100	-2	19	4	-36	nt	nt
Cc1ccc(-n2c(C)c([N+](=O)[O-])c3ccc(O)c(CN(C)C)c32)cc1	8	20	82*	-18	16	nt	nt	Mdm2 MdmX conf=92*
C/C(=N\NC(=O)Cc1c(F)cccc1Cl)c1cccnc1	6	-10	-24	13	-1	nt	nt
O=c1c2c3nc4ccccc4nc3n(Cc3ccccc3)c2ncn1Cc1ccco1	44*	45	11	3	76*	-2	78*
CCn1c(C)nc2cc(-c3nc4n(n3)Cc3ccccc3-4)ccc21	91*	97*	-2	-88*	114*	nt	nt	Mdm2 MdmX conf=100*
CC(C)(C)c1ccc(-c2noc(CCC(N)=O)n2)cc1	87*	17	18	-9	49	94*	-9
C[C@@H]1CN([C@H](C)CO)C(=O)CCCn2nncc2CO[C@H]1CN(C)S(=O)(=O)c1ccc2c(c1)OCCCO2	5	81	-1	5	2	nt	nt
COC(=O)c1ccc2nc(NC(=O)C(C)C)sc2c1	-148	-58	-1	-6	-240	nt	nt
CC(=O)OCCNc1cc(Sc2nc3ccccc3[nH]2)c2nonc2c1[N+](=O)[O-]	95*	98*	63*	-16	113*	78*	71*
